# From PubChem BioAssay AID2284167 (EPA ToxCast)
# Records with an inconclusive call do not appear. The source made the active and inactive calls. Rule for the calls: active = hit-call score of the fitted dose curve at least 0.9, where 1 is the maximum; inconclusive = response in the unintended direction; inactive = score below 0.9.
# Biological target: human Neurotensin Receptor NT1 Agonism, NTSR1 (gene 4923) (UniProt P30989)
# Assay: ERF_FR_GPCR_hNTSR1: Eurofins (ERF) G Protein-Coupled Receptor (GPCR) Radioligand Binding LeadHunter Assay for human Neurotensin Receptor NT1 Agonism
# Protocol: ERF_FR_GPCR_hNTSR1 is a biochemical, single-readout assay that uses extracted gene-proteins in a cell-free assay. Measurements were taken 1 hour after chemical dosing in a 96-well plate. See NT1 Human Neurotensin GPCR Binding (Agonist Radioligand) Assay, Cerep.ERF_FR_GPCR_hNTSR1 is an assay component calculated from the ERF_FR_GPCR_hNTSR1 assay. It is designed to measure radioligand binding using a type of binding reporter as detected by scintillation counting with radiometry technology.Data from the assay component ERF_FR_GPCR_hNTSR1 was analyzed at the assay endpoint, ERF_FR_GPCR_hNTSR1, in the positive analysis fitting direction relative to DMSO as the negative control and baseline of activity. Using a type of binding reporter, gain-of-signal activity can be used to understand changes in binding as they relate to gene NTSR1. To generalize the intended target to other relatable targets, this assay endpoint is annotated to the gpcr intended target family, where the subfamily is neurotensin.
# Human cells are incubated for 60 minutes at 4 C with [125I]Tyr3-neurotensin ligand (0.05 nM) and neurotensin as control inhibitor. Test Sample Requirements: Minimum for 1) Screen: 60 ul of 10 mM stock -OR- 1 mg (pre-weighed) for 10 uM final testing. 2) Dose Response: 90 ul of 10 mM stock -OR- 1 mg (pre-weighed) for a top concentration at 10 uM.
# Sequence of human Neurotensin Receptor NT1 Agonism, NTSR1 (gene 4923) (P30989 whole entry, looked up): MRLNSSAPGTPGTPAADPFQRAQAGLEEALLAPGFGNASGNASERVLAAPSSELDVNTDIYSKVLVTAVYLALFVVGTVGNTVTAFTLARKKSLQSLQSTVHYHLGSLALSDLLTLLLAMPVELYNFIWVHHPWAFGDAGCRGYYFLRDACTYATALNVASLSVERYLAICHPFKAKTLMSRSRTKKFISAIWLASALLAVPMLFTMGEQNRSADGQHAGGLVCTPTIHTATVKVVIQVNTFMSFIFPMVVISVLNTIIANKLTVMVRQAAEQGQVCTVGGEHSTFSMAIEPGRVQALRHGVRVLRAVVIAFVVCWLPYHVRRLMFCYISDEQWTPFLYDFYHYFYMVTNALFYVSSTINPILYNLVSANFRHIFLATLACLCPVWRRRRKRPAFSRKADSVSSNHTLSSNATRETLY
row,SMILES,AC50
1,O=C(/C=C/c1ccc(O)cc1)CC(=O)/C=C/c1ccc(O)cc1,2.99 µM (active)
